Reference: PubChem BioAssay (Tox21)
Inconclusive results are not listed. Entries that show only a call come without a potency. Activity calls are given as the source filed them. Unless noted, the call rests on the fitted dose curve; in most records, active means well fitted curve in the direction sought with a large enough effect in the repeat runs; inconclusive means weak or mixed curves; inactive means no such curve, though single readings can be large; an effect the other way counts as inactive or inconclusive.

Tests used:
[1] = target: Aryl hydrocarbon receptor (Homo sapiens) (UniProt P35869); test: qHTS assay to identify small molecule that activate the aryl hydrocarbon receptor (AhR) signaling pathway (AID 743085); further: nearly all actives have a fitted effect of over 15% in size; further: potency means the concentration at half of the fitted maximal effect;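 on activation: HG2L7.5c1 human HepG2 liver cells with stably integrated DRE-driven firefly reporter; series mostly up to about 70 µM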
Chain of Aryl hydrocarbon receptor (Homo sapiens) (P35869 whole entry, looked up): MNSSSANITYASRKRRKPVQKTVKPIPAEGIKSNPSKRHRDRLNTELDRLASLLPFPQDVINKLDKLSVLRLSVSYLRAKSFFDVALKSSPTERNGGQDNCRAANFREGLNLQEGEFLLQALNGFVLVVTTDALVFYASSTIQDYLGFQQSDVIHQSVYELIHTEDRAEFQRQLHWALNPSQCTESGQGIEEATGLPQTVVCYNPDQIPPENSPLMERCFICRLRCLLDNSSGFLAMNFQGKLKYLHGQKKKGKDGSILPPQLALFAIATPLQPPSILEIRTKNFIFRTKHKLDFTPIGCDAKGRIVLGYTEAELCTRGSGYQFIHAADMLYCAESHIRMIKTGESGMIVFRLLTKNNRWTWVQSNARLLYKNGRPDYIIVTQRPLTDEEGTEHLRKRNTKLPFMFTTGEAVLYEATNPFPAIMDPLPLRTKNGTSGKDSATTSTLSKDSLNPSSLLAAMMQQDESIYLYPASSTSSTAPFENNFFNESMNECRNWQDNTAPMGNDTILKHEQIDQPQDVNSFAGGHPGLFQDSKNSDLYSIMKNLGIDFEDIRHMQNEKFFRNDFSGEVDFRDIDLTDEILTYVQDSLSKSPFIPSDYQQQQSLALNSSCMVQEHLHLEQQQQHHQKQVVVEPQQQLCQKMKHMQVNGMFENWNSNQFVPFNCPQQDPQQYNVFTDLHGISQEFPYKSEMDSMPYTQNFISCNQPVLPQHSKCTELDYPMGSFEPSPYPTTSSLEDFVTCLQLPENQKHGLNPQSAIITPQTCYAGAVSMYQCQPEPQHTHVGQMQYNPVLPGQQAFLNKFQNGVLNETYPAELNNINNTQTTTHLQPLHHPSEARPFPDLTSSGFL
Outline: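 Cell line HG2L7.5c1 (human hepatoma, 20× DRE-luc). Plated, 5 h 37C, compound/DMSO added, 24 h 37C. CellTiter-Fluor 30 min 37C → fluorescence; then ONE-Glo 30 min RT → luminescence.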

[2] = qHTS assay to identify small molecule that activate the aryl hydrocarbon receptor (AhR) signaling pathway - cell viability counter screen (AID 743086);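 further: HepG2 liver cells carrying the AhR DRE luciferase reporter; series mostly up to about 70 µM; nearly all actives have a fitted effect of over 45% in size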
Outline: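 Cytotoxicity counter screen: CellTiter-Fluor signal (30 min, 37 C) in 4000 HepG2 cells/well carrying the DRE-luciferase reporter, following 24 h compound exposure at 37 C.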

[3] = target: Peroxisome proliferator-activated receptor gamma (Homo sapiens) (UniProt P37231); test: qHTS assay to identify small molecule antagonists of the peroxisome proliferator-activated receptor gamma (PPARg) signaling pathway (AID 743191; calls by dose curve; further: series mostly up to about 63 µM; nearly all actives have a fitted effect of over 30% in size)
Chain of Peroxisome proliferator-activated receptor gamma (Homo sapiens) (P37231 whole entry, looked up): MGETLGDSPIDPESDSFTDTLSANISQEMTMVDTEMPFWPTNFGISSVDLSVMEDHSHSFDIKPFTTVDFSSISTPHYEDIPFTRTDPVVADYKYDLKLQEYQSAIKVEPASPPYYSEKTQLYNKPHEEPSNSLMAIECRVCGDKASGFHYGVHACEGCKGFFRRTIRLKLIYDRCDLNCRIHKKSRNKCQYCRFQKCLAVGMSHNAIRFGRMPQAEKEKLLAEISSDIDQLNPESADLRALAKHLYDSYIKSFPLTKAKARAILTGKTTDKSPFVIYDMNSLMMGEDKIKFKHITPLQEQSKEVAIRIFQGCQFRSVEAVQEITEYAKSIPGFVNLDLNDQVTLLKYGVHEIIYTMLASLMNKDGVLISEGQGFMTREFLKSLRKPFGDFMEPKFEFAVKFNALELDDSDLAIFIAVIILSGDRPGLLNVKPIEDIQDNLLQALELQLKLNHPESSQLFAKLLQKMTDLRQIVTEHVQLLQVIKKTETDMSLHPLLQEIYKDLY
Outline: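 Beta-lactamase reporter under UAS control in HEK293H PPARg-bla cells; compound treatment 17 h at 37C. Read-out: fluorescence intensity after 1 h room-temperature incubation with LiveBLAzer B/G FRET substrate.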

[4] = qHTS assay to identify small molecule antagonists of the peroxisome proliferator-activated receptor gamma (PPARg) signaling pathway - cell viability counter screen (AID 743194); further: nearly all actives have a fitted effect of over 55% in size
Outline: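 Viability was measured as CellTiter-Glo luminescence in GeneBLAzer PPARg UAS-bla HEK293H cells. These cells had been exposed 17 h at 37 C to compounds together with rosiglitazone at 50 nM final, with the beta-lactamase readout taken in the same wells.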

[5] = qHTS assay for small molecule agonists of the antioxidant response element (ARE) signaling pathway (AID 743202; active means well fitted activation curve with a large enough effect in the signal ratio in the repeat runs, not every such curve was filed as active; the % refers to the signal ratio)
Outline: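 After 16 hours of compound treatment at 37 C, HepG2 cells with a stably integrated ARE-driven beta-lactamase reporter were loaded 2 hours at room temperature with LiveBLAzer B/G FRET substrate and fluorescence intensity measured.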

[6] = qHTS assay for small molecule agonists of the antioxidant response element (ARE) signaling pathway - cell viability counter screen (AID 743203; calls by dose curve; further: nearly all actives have a fitted effect of over 55% in size)
Outline: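 Viability counter screen: stably transfected ARE-bla HepG2 line, 16 hrs compound exposure at 37C/5% CO2, ATP-based CellTiter-Glo luminescence measured in the reporter wells.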

[7] = qHTS assay for small molecule activators of the heat shock response signaling pathway - cell viability counter screen (AID 743209); further: nearly all actives have a fitted effect of over 50% in size
Outline: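 Viability of HSE-bla HeLa cells is measured with CellTiter-Glo in the wells already used for the reporter read. Compound exposure lasts 5 h at 37 C, and luminescence is read after 30 min at room temperature.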

[8] = target: Peroxisome proliferator-activated receptor delta (Homo sapiens) (UniProt Q03181); test: qHTS assay to identify small molecule agonists of the peroxisome proliferator-activated receptor delta (PPARd) signaling pathway (AID 743212; calls by dose curve;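 further: HEK293H cells with PPARd UAS beta-lactamase reporter GeneBLAzer system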)
Chain of Peroxisome proliferator-activated receptor delta (Homo sapiens) (Q03181 whole entry, looked up): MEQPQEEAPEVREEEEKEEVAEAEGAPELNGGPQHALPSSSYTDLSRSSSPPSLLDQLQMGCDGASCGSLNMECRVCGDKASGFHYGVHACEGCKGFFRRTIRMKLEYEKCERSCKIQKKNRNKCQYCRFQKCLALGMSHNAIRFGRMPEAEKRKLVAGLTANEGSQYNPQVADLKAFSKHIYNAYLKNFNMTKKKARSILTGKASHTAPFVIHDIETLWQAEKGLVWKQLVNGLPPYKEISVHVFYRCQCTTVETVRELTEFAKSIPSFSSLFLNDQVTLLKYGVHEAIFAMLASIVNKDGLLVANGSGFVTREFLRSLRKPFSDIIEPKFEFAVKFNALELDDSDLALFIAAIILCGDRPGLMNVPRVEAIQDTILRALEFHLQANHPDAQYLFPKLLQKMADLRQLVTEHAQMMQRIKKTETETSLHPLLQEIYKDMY
Outline: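 Beta-lactamase reporter readout: a ratiometric FRET signal from the LiveBLAzer substrate after 2 h at room temperature. Compound exposure at 37 °C in PPARδ-bla HEK293H cells driven by an upstream activator sequence.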

[9] = qHTS assay to identify small molecule antagonists of the peroxisome proliferator-activated receptor delta (PPARd) signaling pathway - cell viability counter screen (AID 743213); further: nearly all actives have a fitted effect of over 50% in size
Outline: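 Viability counter-screen, qHTS format: PPARd-bla HEK293H, L165041 300 nM final, 17 h compound exposure at 37 C, CellTiter-Glo luminescence after 30 min RT.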

[10] = target: Peroxisome proliferator-activated receptor delta (Homo sapiens) (UniProt Q03181); test: qHTS assay to identify small molecule antagonists of the peroxisome proliferator-activated receptor delta (PPARd) signaling pathway (AID 743215; active means well fitted inhibition curve with a large enough effect in the signal ratio in the repeat runs, not every such curve was filed as active; the % refers to the signal ratio;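 further: cells stimulated with agonist L165041 at 300 nM final during compound exposure; series mostly up to about 62 µM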)
Outline: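 Plated HEK293H PPARd-bla cells rested 5 h at 37 C and 5% CO2. Compound, then agonist L165041 at 300 nM final, was added; 17 h at 37 C followed. Substrate loading, 2 h room temperature, fluorescence measured.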

[11] = qHTS assay to identify small molecule agonists of the farnesoid-X-receptor (FXR) signaling pathway - cell viability counter screen (AID 743218); further: nearly all actives have a fitted effect of over 45% in size
Outline: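 Viability of FXR-bla HEK 293T cells is measured by ATP-based CellTiter-Glo luminescence following 16 h compound treatment at 37 C and a prior 2 h room-temperature beta-lactamase substrate step.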

[12] = target: Vitamin D3 receptor (Homo sapiens) (UniProt P11473); test: qHTS assay to identify small molecule agonists of the vitamin D receptor (VDR) signaling pathway (AID 743222; calls by dose curve)
Chain of Vitamin D3 receptor (Homo sapiens) (P11473 whole entry, looked up): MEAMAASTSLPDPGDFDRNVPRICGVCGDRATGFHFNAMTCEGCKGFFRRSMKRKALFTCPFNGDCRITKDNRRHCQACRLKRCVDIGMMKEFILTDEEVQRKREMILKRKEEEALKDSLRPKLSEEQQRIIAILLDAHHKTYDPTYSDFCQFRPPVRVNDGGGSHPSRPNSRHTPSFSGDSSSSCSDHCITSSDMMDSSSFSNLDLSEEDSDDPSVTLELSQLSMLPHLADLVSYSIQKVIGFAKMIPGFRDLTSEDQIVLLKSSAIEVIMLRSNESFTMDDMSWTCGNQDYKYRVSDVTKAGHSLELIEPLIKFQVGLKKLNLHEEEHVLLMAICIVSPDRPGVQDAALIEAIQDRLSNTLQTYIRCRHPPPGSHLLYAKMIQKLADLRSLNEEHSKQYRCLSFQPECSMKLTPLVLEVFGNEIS
Outline: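 Fluorescence from cleaved LiveBLAzer B/G FRET substrate served as readout. VDR-bla cells had been treated 16 h at 37C with test compounds in DMSO, following a 4 h settling period, and substrate was loaded for 2 h at RT.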

[13] = qHTS assay to identify small molecule agonists of the vitamin D receptor (VDR) signaling pathway - cell viability counter screen (AID 743224); further: series mostly up to about 63 µM; nearly all actives have a fitted effect of over 50% in size
Outline: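 Compounds were pin-transferred onto VDR-bla cells plated 4 h earlier; following 16 h incubation at 37C, cell viability was quantified by CellTiter-Glo luminescence after 30 min at room temperature.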

[14] = qHTS assay for small molecule activators of the heat shock response signaling pathway (AID 743210; active means well fitted activation curve with a large enough effect in the signal ratio in the repeat runs, with a control signal flat, not every such curve was filed as active; the % refers to the signal ratio; further: series mostly up to about 63 µM)
Outline: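 Compound exposure lasted 5 h at 37 C in HeLa cells carrying a heat-shock-element-driven beta-lactamase reporter. Read-out: fluorescence intensity after 2.5 h room-temperature loading with LiveBLAzer B/G FRET substrate.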

[15] = qHTS assay to identify small molecule agonists of the peroxisome proliferator-activated receptor delta (PPARd) signaling pathway - cell viability counter screen (AID 743211); further: nearly all actives have a fitted effect of over 55% in size
Outline: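 HEK293H PPARd-bla, 3000 cells/well; 5 h preincubation 37C/5% CO2; cpd in DMSO, 17 h 37C; B/G FRET substrate 2 h RT; CellTiter-Glo 30 min RT, luminescence.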

[16] = target: Vitamin D3 receptor (Homo sapiens) (UniProt P11473); test: qHTS assay to identify small molecule antagonists of the vitamin D receptor (VDR) signaling pathway (AID 743223; active means well fitted inhibition curve with a large enough effect in the signal ratio in the repeat runs, not every such curve was filed as active; the % refers to the signal ratio)
Outline: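 Antagonist mode uses 1alpha,25-dihydroxyvitamin D3 at 3 nM final as stimulus. VDR-bla cells receive compounds in DMSO, incubate 16 h at 37C, then a beta-lactamase FRET substrate for 2 h at room temperature before fluorescence measurement.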

[17] = target: Peroxisome proliferator-activated receptor gamma (Homo sapiens) (UniProt P37231); test: qHTS assay to identify small molecule agonists of the peroxisome proliferator-activated receptor gamma (PPARg) signaling pathway (AID 743094; active means well fitted activation curve with a large enough effect in the signal ratio in the repeat runs, not every such curve was filed as active; the % refers to the signal ratio)
Outline: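 Reporter activation was scored by fluorescence of cleaved LiveBLAzer B/G substrate (1 h, room temperature) in PPARg-bla HEK293H cells previously treated 17 h at 37C with DMSO-dissolved compounds.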

[18] = qHTS assay to identify small molecule antagonists of the farnesoid-X-receptor (FXR) signaling pathway - cell viability counter screen (AID 743221; active means well fitted cell-killing curve with a large enough effect in the repeat runs, not every such curve was filed as active; further: nearly all actives have a fitted effect of over 50% in size)
Outline: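 Luminescence from CellTiter-Glo measures cytotoxicity in GeneBLAzer FXR-UAS-bla HEK 293T cells. Cells were exposed to compounds with 50 uM chenodeoxycholic acid (final) for 16 h at 37 C, in wells also used for the reporter readout.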

[19] = target: Bile acid receptor (Homo sapiens) (UniProt Q96RI1); test: qHTS assay to identify small molecule antagonists of the farnesoid-X-receptor (FXR) signaling pathway (AID 743217; active means well fitted inhibition curve with a large enough effect in the signal ratio in the repeat runs, not every such curve was filed as active; the % refers to the signal ratio)
Chain of Bile acid receptor (Homo sapiens) (Q96RI1 whole entry, looked up): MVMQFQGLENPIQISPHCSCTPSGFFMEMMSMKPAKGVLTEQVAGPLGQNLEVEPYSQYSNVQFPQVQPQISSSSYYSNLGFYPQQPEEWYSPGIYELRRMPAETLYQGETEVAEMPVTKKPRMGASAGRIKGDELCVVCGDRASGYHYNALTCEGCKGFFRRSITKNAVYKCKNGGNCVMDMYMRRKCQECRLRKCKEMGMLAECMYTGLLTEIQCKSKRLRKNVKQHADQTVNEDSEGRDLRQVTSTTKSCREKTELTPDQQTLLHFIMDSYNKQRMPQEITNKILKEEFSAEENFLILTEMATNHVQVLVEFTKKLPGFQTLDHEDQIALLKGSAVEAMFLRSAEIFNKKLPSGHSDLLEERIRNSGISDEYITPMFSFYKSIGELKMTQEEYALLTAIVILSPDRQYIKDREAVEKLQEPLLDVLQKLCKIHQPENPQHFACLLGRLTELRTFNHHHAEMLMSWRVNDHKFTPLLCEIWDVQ
Outline: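 Screen of the Tox21 10K library in quantitative HTS format using FXR-UAS-bla HEK 293T reporter cells. Agonist chenodeoxycholic acid, 50 uM final, added with compounds; 16 h incubation at 37 °C; beta-lactamase FRET fluorescence measured.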

[20] = target: Bile acid receptor (Homo sapiens) (UniProt Q96RI1); test: qHTS assay to identify small molecule agonists of the farnesoid-X-receptor (FXR) signaling pathway (AID 743220; active means well fitted activation curve with a large enough effect in the signal ratio in the repeat runs, not every such curve was filed as active; the % refers to the signal ratio)
Outline: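 FXR-UAS-bla HEK 293T cells carrying a UAS-driven beta-lactamase reporter were plated for 5 h at 37C/5% CO2, then exposed to DMSO-dissolved Tox21 10K compounds for 16 h at 37C. A LiveBLAzer B/G FRET substrate was loaded for 2 h at room temperature before fluorescence reading.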

| Structure (SMILES) | Potency [1] | Potency [2] | Potency [3] | Potency [4] | Potency [5] | Potency [6] | Potency [7] | outcome [8] | Potency [9] | Potency [10] | Potency [11] | outcome [12] | Potency [13] | Potency [14] | Potency [15] | outcome [16] | outcome [17] | Potency [18] | outcome [19] | Potency [20] |
| --- | --- | --- | --- | --- | --- | --- | --- | --- | --- | --- | --- | --- | --- | --- | --- | --- | --- | --- | --- | --- |
| COc1ccc(C)cc1 | inactive | inactive | inactive | inactive | inactive | inactive | inactive | inactive | inactive | inactive | inactive | inactive | inactive | – | – | – | – | – | – | – |
| CC(=O)OCC(=O)[C@@]1(OC(C)=O)[C@@H](C)C[C@H]2[C@@H]3C[C@H](F)C4=CC(=O)C=C[C@]4(C)[C@@]3(F)[C@@H](O)C[C@@]21C | inactive | inactive | – | inactive | inactive | inactive | inactive | – | inactive | inactive | inactive | – | inactive | inactive | inactive | inactive | – | – | – | – |
| O=C1OC[C@H](Cc2cccc(O)c2)[C@H]1Cc1cccc(O)c1 | inactive | inactive | inactive | – | inactive | inactive | inactive | inactive | inactive | inactive | inactive | inactive | – | inactive | – | – | – | – | – | – |
| CCO[Si](C)(CCCOCC1CO1)OCC (centres undefined) | inactive | inactive | – | inactive | – | inactive | inactive | inactive | inactive | inactive | inactive | – | inactive | – | – | inactive | inactive | inactive | – | – |
| O=C1NC(=O)c2cccc3cccc1c23 | 21.7 µM (active) | inactive | inactive | inactive | – | inactive | inactive | – | inactive | – | inactive | inactive | inactive | inactive | inactive | inactive | – | – | inactive | inactive |
| CCOC(=O)C(C)O (centres undefined) | inactive | inactive | – | inactive | inactive | inactive | inactive | inactive | inactive | inactive | inactive | inactive | inactive | inactive | inactive | – | – | inactive | inactive | inactive |
| COc1ccc(-c2cc(C(F)F)nn2-c2ccc(S(N)(=O)=O)cc2)cc1F | inactive | inactive | – | inactive | – | inactive | inactive | inactive | – | – | – | inactive | – | inactive | inactive | inactive | inactive | inactive | – | inactive |
| CCN(CC)C(=O)/C(C#N)=C/c1cc(O)c(O)c([N+](=O)[O-])c1 | inactive | inactive | inactive | inactive | – | inactive | inactive | inactive | inactive | – | inactive | – | inactive | – | inactive | – | – | inactive | – | – |
| O=c1[nH][nH]c(=O)c2cc([N+](=O)[O-])ccc12 | inactive | inactive | inactive | inactive | inactive | inactive | – | inactive | inactive | inactive | inactive | inactive | inactive | inactive | inactive | inactive | – | – | – | – |
| CC(C)COC(=O)COc1cc(Cl)c(Cl)cc1Cl | inactive | inactive | inactive | inactive | – | inactive | inactive | inactive | inactive | inactive | inactive | – | inactive | inactive | inactive | – | – | inactive | – | – |
| Cc1cc(CCC(=O)OCCOCCOCCOC(=O)CCc2cc(C)c(O)c(C(C)(C)C)c2)cc(C(C)(C)C)c1O | inactive | inactive | – | inactive | inactive | inactive | inactive | – | inactive | – | inactive | – | – | inactive | inactive | – | – | – | inactive | inactive |
| CCCC(=O)OC(=O)CCC | inactive | inactive | – | inactive | – | inactive | – | inactive | inactive | inactive | inactive | – | inactive | inactive | – | – | inactive | inactive | – | – |
| CC(C(=O)O)c1ccc(C(=O)c2cccs2)cc1 (centres undefined) | inactive | inactive | – | inactive | inactive | inactive | inactive | – | inactive | – | inactive | inactive | inactive | inactive | – | inactive | – | inactive | – | – |
| CC[C@H]1OC(=O)[C@H](C)[C@@H](O[C@H]2C[C@@](C)(OC)[C@@H](O)[C@H](C)O2)[C@H](C)[C@@H](O[C@@H]2O[C@H](C)C[C@H](N(C)C)[C@H]2O)[C@](C)(O)C[C@@H](C)CN(C)[C@H](C)[C@@H](O)[C@]1(C)O | inactive | inactive | – | inactive | – | inactive | inactive | inactive | – | – | – | inactive | inactive | inactive | – | – | inactive | – | – | – |
| CSSc1ccoc1C | inactive | inactive | – | inactive | inactive | inactive | inactive | inactive | – | inactive | – | – | inactive | inactive | inactive | – | – | inactive | inactive | inactive |
| O=S(=O)(Cl)c1c(Cl)cccc1Cl | inactive | inactive | inactive | inactive | inactive | inactive | inactive | inactive | inactive | inactive | inactive | – | inactive | inactive | inactive | – | – | inactive | – | – |
| O=C(CCS)OCC(COC(=O)CCS)(COC(=O)CCS)COC(=O)CCS | inactive | inactive | – | – | – | – | – | inactive | inactive | – | inactive | inactive | inactive | – | – | inactive | inactive | – | inactive | inactive |
